Reference: PubChem BioAssay (NCI)
Several values for one entry are separate records, joined by “and”; a condition that tells them apart may be missing. Equal values may be shown once. Compounds without any hit were thinned out: in the full panel of roughly 83,000, 20% have a hit.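 Percent growth is the endpoint: 0 to 100 indicates growth inhibition (40 means 60% inhibition), 0 means no net growth, and negative values indicate cell death.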 Activity calls are given as the source filed them. The calls were made as follows: active = growth percent below 10; inactive = the rest.

Assays:
Test in all cases: NCI-60 one-dose screen, 48 h (100 = growth as untreated, 0 = no growth, -100 = all killed)
Settings in all cases: 10 µM unless noted
[1] = test system: SR leukemia
[2] = test system: RPMI-8226 leukemia
[3] = test system: OVCAR-8 ovarian
[4] = test system: OVCAR-5 ovarian
[5] = test system: SK-OV-3 ovarian
[6] = test system: IGROV1 ovarian
[7] = test system: OVCAR-3 ovarian
[8] = test system: HS 578T breast
[9] = test system: NCI/ADR-RES ovarian
[10] = test system: OVCAR-4 ovarian

Measured: growth

C#CCOCC1CN(C)C(=O)O1 (stereo not drawn)
inactive: [1] 69.7% | [2] 110% | [3] 94.1% | [4] 126% | [5] 133% | [6] 108% | [7] 109% | [8] 109% | [9] 109%

CCN1C(=O)N(c2ccccc2)C2NC(=S)N(/N=C/C=C/c3ccccc3)C21 (stereo not drawn)
inactive: [4] 59.7% | [5] 24% | [6] 20.8% | [8] 16.1%
active: [1] 7.28% | [2] -20.1% | [3] 5.29% | [7] 8.14% | [9] 2.91%

O=C1/C(=C/c2cn(-c3ccccc3)nc2-c2ccccc2)SC(=S)N1c1ccc(Cl)cc1
inactive: [1] 39.5% | [2] 78.8% | [3] 64.5% | [4] 93.4% | [5] 104% | [6] 69.1% | [7] 83.4% | [8] 83.7% | [9] 85.7%

Nc1nc(CSc2n[nH]c(N)n2)nc(Nc2ccccc2)n1
inactive: [1] 120% | [2] 102% | [3] 104% | [4] 98.8% | [5] 104% | [6] 108% | [7] 105% | [8] 81.5% | [9] 105%

COc1ccc(/C=N/C2=C(C#N)C(c3ccccc3)c3c(ccc4ccccc34)O2)cc1 (stereo not drawn)
inactive: [1] 17.5% | [3] 37.6% | [4] 48.8% | [5] 45.3% | [6] 23.5% | [8] 17.5% | [9] 10.3%
active: [2] -2.96% | [7] -11%

COc1ccc2c(c1)c(C(=O)c1nc(-c3cn(C)c4ccccc34)no1)cn2C
inactive: [1] 44.7% | [2] 93.6% | [3] 97.9% | [4] 107% | [5] 84.5% | [6] 86.5% | [7] 109% | [8] 88.2% | [9] 94.3%

Cc1ccc(NC(=O)c2ccc(CN3CCN(C)CC3)cc2)cc1Nc1nccc(-c2cccnc2)n1
inactive: [2] 87.4% and 38.3% | [3] 91.6% and 67.7% | [4] 123% and 97.5% | [5] 106% and 107% | [6] 119% and 98.3% | [7] 110% and 84% | [8] 90.1% | [9] 101% and 91.4%
85.4% (inactive) and -22.5% (active): [1]

O=C(Nc1cc(C(F)(F)F)cc(C(F)(F)F)c1)c1cc(Cl)ccc1O
inactive: [4] 27.2% and 23.1%
active: [1] -8.27% | [2] -31.5% and -35.6% | [3] -37.8% and 3.24% | [5] -56.9% and 1.67% | [6] 4.82% and 9.9% | [8] -8.03% | [9] -1.25% and 2.06%
19.3% (inactive) and 2.52% (active): [7]

O=C(NNc1ccccc1)c1ccccc1
inactive: [1] 104% | [2] 82.2% and 76.6% | [3] 106% and 73.5% | [4] 77.2% and 68.7% | [10] 94.5% and 64.6% | [5] 95.5% and 103% | [7] 81.4% and 101% | [8] 90.8% and 99.1% | [9] 64.3% and 57.6%

COc1ccc2c(c1)CC[C@@H]1[C@@H]2CC[C@]2(C)C3C(=CCC4C(=O)N(c5ccccc5)C(=O)C43)C[C@@H]12 (stereo partly drawn)
inactive: [1] 99.1% | [2] 61.2% | [3] 86.2% | [4] 75.7% | [5] 103% | [6] 113% | [7] 87.3% | [8] 97.6% | [9] 85.8%

CN(C)CCCn1c2nc(=O)[nH]c(=O)c-2nc2cc(Cl)c(Cl)cc21
inactive: [1] 83.7% | [2] 73.6% | [3] 50% | [4] 125% | [5] 109% | [6] 54% | [8] 106% | [9] 85.9%
active: [7] -20.9%

Clc1ccc(CNc2ccc3nc(CCC4CCCCC4)[nH]c3c2)cc1
inactive: [1] 26.2% | [3] 65.3% | [4] 53% | [5] 78.9% | [6] 45.9% | [7] 69.6% | [8] 78.8% | [9] 54.7%
active: [2] -6.18%

COc1ccc(/C=C2/C(=O)N=C3N2NC(c2ccccc2)=CN3c2ccccc2)cc1
inactive: [1] 106% | [2] 99.9% | [3] 98.1% | [4] 107% | [5] 107% | [6] 95.9% | [7] 111% | [8] 95.4% | [9] 96.9%

CN1C(=O)N(C)C2(c3ccccc3)N(CC(=O)Nc3ccccc3O)C(=O)NC12c1ccccc1 (stereo not drawn)
inactive: [1] 112% | [2] 106% | [3] 102% | [4] 104% | [5] 100% | [6] 101% | [7] 103% | [8] 105% | [9] 99.8%

Cc1nc2sc(C(=O)Nc3cccc4ncccc34)c(N)c2cc1C(C)O (stereo not drawn)
inactive: [1] 22.4% | [2] 75.8% | [3] 86.6% | [4] 96.5% | [5] 69.9% | [6] 74.4% | [7] 54.6% | [8] 63.6% | [9] 88%

Cc1oc2c(Cc3ccc(NC(=O)c4ccc(Cl)cc4)cc3)ncnc2c1C(=O)NO
inactive: [1] 71.2% | [2] 92.4% | [4] 103% | [10] 109% | [5] 94.1% | [6] 103% | [7] 95.8% | [8] 113% | [9] 98.2%

COc1cc(-c2nc3occn3c2-c2ccnc(NCCCNS(=O)(=O)c3ccc(O)cc3)n2)ccc1F
inactive: [1] 74.2% | [2] 97% | [4] 138% | [10] 129% | [5] 82.4% | [6] 97.8% | [7] 117% | [8] 93% | [9] 104%

CCCN1C(=O)/C(=c2\sc3n(c2=O)C2C(NN=3)N(CC)C(=O)N2CC)c2ccccc21 (stereo not drawn)
inactive: [1] 17% | [2] 21.9% | [4] 27.5% | [10] 48.8% | [5] 43.7% | [6] 16% | [7] 12.4% | [8] 16.8%
active: [9] 0.109%

C=C(C)[C@@H]1CC[C@]2(C(=O)N3CCN(C)CC3)CC[C@]3(C)[C@H](CC[C@@H]4[C@@]5(C)CC(CCCNC(C)=O)(CCCNC(C)=O)[C@H](OC(C)=O)C(C)(C)[C@@H]5CC[C@]43C)[C@@H]12
inactive: [1] 76.2% | [2] 75.5% | [4] 102% | [10] 111% | [5] 102% | [6] 102% | [7] 104% | [8] 96.6% | [9] 98.7%

COc1cccc(NC(=O)c2sc3nc(C)c(C(O)c4ccccc4)cc3c2N)c1 (stereo not drawn)
inactive: [2] 13.8% | [4] 47.5% | [10] 70.3% | [5] 12.5% | [6] 25.7% | [8] 14.6%
active: [1] 6.69% | [7] -10.4% | [9] 7.31%

CC/C(=C(/c1ccc(O)cc1)c1ccc(OCCN2CCCCCC2)cc1)c1ccc(Cl)cc1
active: [1] -24% | [2] -41.6%
inactive: [4] 75% | [10] 87.4% | [5] 96.4% | [6] 77.3% | [7] 61% | [8] 85.3% | [9] 84.5%

O=C(c1ccc(Nc2nccc(NCCCNc3ccnc4cc(Cl)ccc34)n2)cc1)N1CCCCC1
inactive: [2] 81% | [4] 71.2% | [10] 48.4% | [5] 66.7% | [6] 39.7% | [7] 37.7% | [8] 84.8% | [9] 92.6%
active: [1] -2.26%

Cn1cc(-c2nonc2-c2cn(C)c3ccc(Br)cc23)c2ccccc21
active: [7] 3.66% | [8] -1.89%
inactive: [1] 11.1% | [2] 29.6% | [4] 58.1% | [10] 55.5% | [5] 37.9% | [6] 45.6% | [9] 21%

Cc1ccc(-c2nc3nc(-c4ccc(Br)cc4)nc(N4CCCNCC4)c3o2)cc1
active: [1] -32.2% | [2] -36.9% | [4] -44.4% | [10] -94.2% | [6] -75.6% | [7] -95.1% | [8] -30.3% | [9] -64.8%
inactive: [5] 110%

N#CC1C(=O)c2ccccc2C1c1ccccc1 (stereo not drawn)
inactive: [1] 85.1% and 106% | [2] 111% and 102% | [4] 110% and 104% | [10] 99.5% and 99.2% | [5] 105% and 114% | [6] 100% and 110% | [7] 84.9% and 107% | [8] 116% and 105% | [9] 108% and 107%

CCC(=C(c1ccc(OCCCN(C)C)cc1)c1ccc(OCCCN(C)C)cc1)c1ccc(Cl)cc1
active: [1] -48.2% | [2] -55.4% | [4] -89.3% | [10] -85.8% | [5] -88.2% | [6] -84.9% | [7] -84.6% | [8] -77.4% | [9] -84.9%

C=C1C(=O)O[C@H]2[C@H]1CC/C(CNS(=O)(=O)c1ccc3ccccc3c1)=C\CC[C@@]1(C)O[C@@H]21
inactive: [4] 14.9% | [10] 24.2% | [5] 84.6% | [6] 37.1% | [8] 67% | [9] 65.2%
active: [1] -12.4% | [2] -4.34% | [7] -39.6%
